# Source: PubChem BioAssay (NCI)
# Several values for one entry are separate records, joined by “and”; a condition that tells them apart may be missing. Identical values can stand only once. Compounds without any hit were thinned out: in the full panel of roughly 83,000, 20% have a hit.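 A percent growth of 40 corresponds to 60% growth inhibition; 0 means no net growth; -100 means all cells died. Active threshold: below 10.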 Activity calls are given as the source filed them.
# Assays:
# Assay in all cases: NCI-60 one-dose screen, 48 h (100 = growth as untreated, 0 = no growth, -100 = all killed)
# Conditions in all cases: 10 µM unless noted
# [1] = tested on: SK-MEL-2 melanoma
# [2] = tested on: SN12C renal
# [3] = tested on: UO-31 renal
# [4] = tested on: TK-10 renal
# [5] = tested on: ACHN renal
# [6] = tested on: CAKI-1 renal
# [7] = tested on: A498 renal
# [8] = tested on: CCRF-CEM leukemia
# [9] = tested on: MOLT-4 leukemia
# [10] = tested on: SR leukemia
# [11] = tested on: RPMI-8226 leukemia
# [12] = tested on: OVCAR-8 ovarian
# [13] = tested on: OVCAR-5 ovarian
# [14] = tested on: OVCAR-4 ovarian
# [15] = tested on: SK-OV-3 ovarian
# [16] = tested on: IGROV1 ovarian
# [17] = tested on: OVCAR-3 ovarian
# [18] = tested on: HS 578T breast
# [19] = tested on: NCI/ADR-RES ovarian
SMILES,growth [1],growth [2],growth [3],growth [4],growth [5],growth [6],growth [7],growth [8],growth [9],growth [10],growth [11],growth [12],growth [13],growth [14],growth [15],growth [16],growth [17],growth [18],growth [19]
CC(=O)Nc1ccc2cc3ccc(NC(C)=O)cc3nc2c1,95.9% (inactive) and 108% (inactive),52.6% (inactive) and 52.2% (inactive),79% (inactive) and 76% (inactive),136% (inactive) and 119% (inactive),79.1% (inactive) and 58.4% (inactive),45.9% (inactive) and 97.2% (inactive),115% (inactive) and 113% (inactive),78.9% (inactive) and 104% (inactive),54.9% (inactive) and 74.7% (inactive),72.3% (inactive),54.5% (inactive) and 94.8% (inactive),88.7% (inactive) and 85.6% (inactive),89.2% (inactive) and 63.4% (inactive),87.1% (inactive) and 98.3% (inactive),-13.4% (active) and 67.8% (inactive),85.8% (inactive) and 101% (inactive),85.8% (inactive) and 99.2% (inactive),84.3% (inactive) and 87.3% (inactive),99.9% (inactive) and 97.7% (inactive)
Cc1cc(O)c2c(c1)C(=O)c1cc(O)cc(O)c1C2=O,94.9% (inactive) and 85.1% (inactive),86.1% (inactive) and 91.1% (inactive),76.6% (inactive) and 71.2% (inactive),104% (inactive) and 95.4% (inactive),87.8% (inactive) and 88.8% (inactive),72.2% (inactive) and 95.2% (inactive),82.7% (inactive) and 75.8% (inactive),82.5% (inactive) and 80% (inactive),101% (inactive) and 85.9% (inactive),108% (inactive) and 86% (inactive),75.8% (inactive) and 74.3% (inactive),92.7% (inactive),,55% (inactive) and 68.5% (inactive),102% (inactive) and 84.8% (inactive),65.9% (inactive) and 101% (inactive),84.1% (inactive) and 95.9% (inactive),89.7% (inactive) and 88.9% (inactive),
CC(C)(O)Cn1cc(-c2ccc3nc(OC4CC4)ccc3c2)c2c(N)ncnc21,87.8% (inactive),87.9% (inactive) and 38.6% (inactive),63.7% (inactive) and 19.2% (inactive),74.2% (inactive) and 55.3% (inactive),86.2% (inactive) and 43.1% (inactive),,64.9% (inactive) and 21% (inactive),67.2% (inactive) and 38% (inactive),56.6% (inactive) and 17.4% (inactive),49.9% (inactive) and 21% (inactive),55.3% (inactive) and 39.9% (inactive),90.2% (inactive) and 63.6% (inactive),84.7% (inactive) and 48.4% (inactive),,83.4% (inactive) and 57.9% (inactive),,109% (inactive) and 69.8% (inactive),71.1% (inactive) and 31.9% (inactive),
O=C(Cc1nc2ccc(C(=O)c3ccccc3)cc2[nH]c1=O)C(=O)Nc1ccccc1[N+](=O)[O-],,,,75.1% [100 µM] (inactive) and 12.6% [100 µM] (inactive),,,,,,,,,,,,,,,
CCC(c1ccc(N(C)C)cc1)C1NC(=S)NC1=O (configuration not stated),,,,47.6% [100 µM] (inactive) and 37.5% [100 µM] (inactive),,,,,,,,,,,,,,,
NC(=S)NS(=O)(=O)c1ccc(N)cc1,109% (inactive),109% (inactive),88.1% (inactive),110% (inactive),96.5% (inactive),,82.8% (inactive),106% (inactive),101% (inactive),96.5% (inactive),110% (inactive),99.4% (inactive),,113% (inactive),108% (inactive),107% (inactive),123% (inactive),101% (inactive),104% (inactive)
N#CC1(C#N)C2CCCCC23OC(=N)C1(C#N)C(c1ccco1)O3 (configuration not stated),,,,-40.6% [100 µM] (active),,,,,,,,,,,,,,,
COc1c2c(c3c(c1OC)c(=O)c1ccccc1n3C)OCO2,,,,74.8% [100 µM] (inactive),,,,,,,,,,,,,,,
N#C/C=C1\C=CC(O)C(O)C1OC1OC(CO)C(O)C(O)C1O (configuration not stated),,,,97.1% [100 µM] (inactive) and 93.8% [100 µM] (inactive),,,,,,,,,,,,,,,
N#C/C(=C/c1c(O)ccc2ccccc12)C(N)=O,87.6% (inactive),108% (inactive),54% (inactive),114% (inactive),92.4% (inactive),84% (inactive),107% (inactive),,92.4% (inactive),,88.2% (inactive),105% (inactive),105% (inactive),92% (inactive),92.6% (inactive),93.4% (inactive),90.1% (inactive),113% (inactive),94.6% (inactive)
CCOC(=O)C(CNc1ccccc1)C(=O)OCC,109% (inactive),105% (inactive),84.7% (inactive),106% (inactive),102% (inactive),,98.5% (inactive),,98.5% (inactive),97% (inactive),95.1% (inactive),98.2% (inactive),102% (inactive),107% (inactive),98.9% (inactive),101% (inactive),105% (inactive),109% (inactive),103% (inactive)
COC(=O)[C@H]1CCCN1C(=O)C1CCCN1C(=O)[C@@H](Cc1ccccc1)NC(=S)Nc1cc(C(F)(F)F)cc(C(F)(F)F)c1 (some centres not stated),109% (inactive) and 103% (inactive),96.1% (inactive) and 84% (inactive),94.6% (inactive) and 59.1% (inactive),114% (inactive) and 90% (inactive),98.4% (inactive) and 85.6% (inactive),89.2% (inactive),96.6% (inactive) and 81.4% (inactive),106% (inactive) and 72.2% (inactive),,95.2% (inactive) and 67.5% (inactive),109% (inactive) and 66.2% (inactive),100% (inactive) and 87% (inactive),,104% (inactive) and 80.7% (inactive),128% (inactive) and 109% (inactive),123% (inactive) and 69.8% (inactive),111% (inactive) and 77.1% (inactive),105% (inactive) and 98.2% (inactive),109% (inactive) and 93.9% (inactive)
Nc1ccc2ccc(N)cc2c1,68.4% (inactive),88.5% (inactive),59.4% (inactive),117% (inactive),84.8% (inactive),75.7% (inactive),100% (inactive),,76.8% (inactive),36.8% (inactive),84.6% (inactive),82% (inactive),124% (inactive),40% (inactive),91.6% (inactive),73.6% (inactive),25.5% (inactive),104% (inactive),
C=CC(COC(=O)C(C)(C)OC(C)=O)c1ccc(OC(=O)C(C)C)c(OC)c1 (configuration not stated),,,,-92.8% [100 µM] (active) and -93% [100 µM] (active),,,,,,,,,,,,,,,
C=C1C(=O)O[C@@H]2C[C@@]3(C)CC(=O)C=C(C)[C@@H]3C[C@H]12,,,,-87.6% [100 µM] (active) and -78.7% [100 µM] (active),,,,,,,,,,,,,,,
CCN(CC)CCCC(CNc1ccnc2cc(Cl)ccc12)c1ccc(Cl)cc1 (configuration not stated),-56.2% (active) and -67.7% (active),-3.18% (active) and 84.7% (inactive),-91.5% (active) and -65.7% (active),-76.7% (active) and 14.7% (inactive),-80.7% (active) and 2.15% (active),-64.4% (active) and -63.6% (active),42.3% (inactive) and -81.8% (active),-17.5% (active) and -46.6% (active),,-42.9% (active) and -57.7% (active),-7.53% (active) and -24.9% (active),7.69% (active) and 8.6% (active),17.5% (inactive) and 62.9% (inactive),-34.9% (active) and 14.3% (inactive),28% (inactive) and 99.4% (inactive),-9.56% (active) and 20.2% (inactive),43% (inactive) and 19.9% (inactive),21.6% (inactive),
COc1cc(-c2nccc3cc4c(cc23)OCO4)cc(OC)c1OC,9.15% (active),39% (inactive) and 47.3% (inactive),50.8% (inactive) and 44.4% (inactive),44.9% (inactive) and 28.9% (inactive),36.2% (inactive) and 40.2% (inactive),20% (inactive) and 30.8% (inactive),41.3% (inactive) and 20.1% (inactive),34.2% (inactive) and 34.4% (inactive),,18.5% (inactive) and 35.6% (inactive),37.5% (inactive),48.9% (inactive) and 35.2% (inactive),66.4% (inactive) and 73.5% (inactive),,23.7% (inactive) and 9.08% (active),45.8% (inactive) and 37.7% (inactive),-9.95% (active) and -25.2% (active),18.7% (inactive) and 53.8% (inactive),-3.6% (active) and 8.92% (active)
